Shown are actives, neighbours in structure and some others; about 1.5% of the full set was active somewhere.
ANO1 block: mouse TMEM16A channel inhibition, primary screen. HEK293 TMEM16A/YFP iodide influx fluorescence, ionomycin. normalized B-score (activity score, 25-100; higher = stronger inhibition) at 10 µM. 310,000 compounds, 1.2% hits. AID 588511;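 active means ratio plate-corrected score three or more library SD toward inhibition, starting fluorescence score within five deviations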;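 further: score derived from kinetic fluorescence span divided by baseline fluorescence per well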
TMEM16A act: activators or potentiators of mouse TMEM16A chloride channel. AID 623877. B-score at 10 µM. HEK293 TMEM16A/YFP-H148Q/I152L, iodide quench fluorescence; stronger effect = lower value. 340,000 compounds, 0.3% hits. Q8BHY3;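 active means fluorescence-ratio B-score plate-corrected deviation score at least 3 library SD below zero, with starting fluorescence score within 5 deviations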;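 further: channel opened by trigger with iodide after compound preincubation; score built on the fluorescence ratio of max minus min over baseline; more negative score means more quench and so TMEM16A activation or potentiation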
iPSC survival up: hiPSC single-cell survival enhancement; 360,000 compounds, 0.044% hits; survival enhancement, % at 20 µM; ATPlite luminescence; 100% = ROCK inhibitor wells, 0% = DMSO; in the data active means survival enhancement above about 18%;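 further: cells exposed to compounds for 16 hours before the ATP read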
DAGLB inh: diacylglycerol lipase beta (human) inhibition. 340,000 compounds, 0.059% hits. AID 504411. inhibition, % at 5.17 µM. HEK293T DAGLB membrane lysate, EnzChek fluorogenic substrate; in the data active means inhibition above about 34%
ABCB6 inh 2: blocks the human ABCB6 transporter; Q9NP58; fluorescence ratio to DMSO, % at 10 µM; K562-ABCB6 porphyrin accumulation, flow cytometry, 1 h; stronger effect = lower value; 360,000 compounds, 0.19% hits; AID 602162;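 active means fluorescence ratio to DMSO below 75%, the collection mean minus 3 SD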;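 further: signal is porphyrin accumulated inside mitochondria; lower ratio means ABCB6 inhibition with less porphyrin fluorescence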
Hits are given with their value; . = inactive; / = no result shown.

SMILES	ANO1 block	TMEM16A act	iPSC survival up	DAGLB inh	ABCB6 inh 2
COc1ccc(CCNC(=O)c2ccc(N3CCCCS3(=O)=O)cc2)cc1OC	.	.	.	.	.
Cc1noc(C)c1COc1ccc(C(=O)OCc2nnc(-c3ccc(Cl)cc3)o2)cc1	.	-5	.	.	.
N/C(=N\OS(=O)(=O)c1ccc(Br)cc1)c1ccncc1	.	.	.	.	63
O=C(COC(=O)c1cc(Cl)nc(Cl)c1)NC1CCCCCC1	/	.	.	.	.
CC(C)N=c1scc(-c2ccco2)n1/N=C/c1ccc(O)c(O)c1	100	.	.	.	.
Cc1ccc(C2=NC(=O)/C(=C/c3cc(O)c(O)c(Br)c3)S2)cc1	/	-6	.	.	.
Cc1ccccc1Oc1cc(-n2ncc(Cl)c(Cl)c2=O)ncn1	.	.	.	.	60
CC(Sc1nnc2c(n1)[nH]c1ccccc12)C(=O)NC1CCCCC1 (stereo unspecified)	.	.	.	.	.
COC(=O)c1ccc(CSc2nnc(-c3ccccc3)n2C)o1	.	.	.	.	.
O=C(c1ccccc1)N1N=C(C(F)(F)F)CC1(O)c1ccc(F)cc1 (stereo unspecified)	100	.	.	.	.
Cc1cc(C(=O)Nn2c(C3CCCCC3)nc3ccccc3c2=O)ccc1[N+](=O)[O-]	.	.	.	.	.
COc1ccc(C(=O)N/N=C/c2ccc(OC(=O)c3ccccc3)cc2)cc1	.	.	.	.	.
CC1=CC(C)(C)N2C(=O)C3(C(C#N)=C(N)OC4=C3C(=O)CCC4)c3c(C)c(C)cc1c32 (stereo unspecified)	.	.	.	.	.
N=c1c(S(=O)(=O)c2ccc(Cl)cc2)cc2c(=O)n3ccccc3nc2n1C1CCCCC1	.	.	.	.	.
Cc1ccc(NC(=O)CN(C)C(=O)c2sc3cc(Cl)ccc3c2Cl)cc1	.	.	.	.	.
CC(C)NS(=O)(=O)c1ccc(NC(=O)C(C)Oc2ccc(C(=O)c3ccccc3)cc2)cc1 (stereo unspecified)	100	.	.	.	.
O=C(c1[nH]nc2c1CCc1ccccc1-2)N1CCN(Cc2ccc3c(c2)OCO3)CC1	25	.	.	.	.
O=C(Nc1nc2ccccc2[nH]1)C1CCCO1 (stereo unspecified)	.	.	.	.	.
O=C(Nc1nc2ccccc2[nH]1)C1CC1	.	-5.8	.	.	.
Cc1nc2ccc(NS(=O)(=O)c3ccccc3Cl)cc2s1	/	.	.	.	.
Cc1cc(Nc2nc3ccccc3nc2Cl)n(-c2ccc([N+](=O)[O-])cc2)n1	100	.	.	.	.
CC1CCN(C(=O)CSc2nc3ccccc3s2)CC1	.	.	.	.	.
NC(=O)CC(NC(=O)c1ccccc1)C(=O)O (stereo unspecified)	.	.	20	.	.
N#CC(c1ccc(F)cc1)c1ccc(C(=O)c2ccccc2)cc1 (stereo unspecified)	100	.	.	.	.
O=C(NCc1cccnc1)c1cc(C2CCCCN2C(=O)c2ccc3c(c2)CCO3)on1 (stereo unspecified)	/	/	.	/	.
SMILES	ANO1 block	TMEM16A act	iPSC survival up	DAGLB inh	ABCB6 inh 2
CC1(C)N=C(N)N=C(N)N1c1ccc(CCCCc2ccccc2)cc1	/	/	.	.	.
O=C(O)c1ccccc1C(=O)NCC(O)COCC1CC=CCC1 (stereo unspecified)	.	.	28	.	.
COc1ccc(-c2c(-c3cc(OC)cc(OC)c3)n(C)c3ccc(-c4ccc(N(C)C)nc4)cc23)cc1	/	.	.	.	.
CC(C)Oc1ccc(Cn2c(=O)sc3ccccc32)cc1	25	.	.	.	.
O=C(COc1cccc2ccccc12)Nc1cc(Cl)ccc1C(=O)O	100	.	.	.	.
C/C=C(\C)C(=O)OC1[C@H](OC(C)=O)C2(CO)C(CC1(C)C)C1=CCC3C4(C)CCC(O[C@@H]5O[C@H](C(=O)O)[C@@H](O[C@@H]6O[C@H](CO)[C@@H](O)[C@H](O)[C@H]6O)[C@H](O)[C@H]5O[C@H]5O[C@H](CO)[C@@H](O)[C@H](O)[C@H]5O)[C@](C)(CO)C4CCC3(C)[C@]1(C)C[C@H]2O (stereo partly specified)	/	-16	.	.	.
COc1cc(/C=C(/C#N)c2nc3ccccc3[nH]2)ccc1OC(=O)c1ccco1	.	-4.8	.	.	.
CN(C(=O)c1cccc(NC(=O)Cc2ccc(NC(=O)C3CCCN(C(=O)C4CCC4)C3)cc2)c1)C1CC1 (stereo unspecified)	/	/	.	.	.
CC1(c2nnnn2Cc2ccccc2)CCC(=O)N1Cc1ccc(F)cc1 (stereo unspecified)	/	/	.	/	.
CC1C2(C)OC(=N)C(C#N)(C(C)O2)C1(C#N)C#N (stereo unspecified)	.	-6.27	.	.	.
O=C(CSc1nnc(Cn2nnc3ccccc32)o1)N(Cc1ccc(F)cc1)c1ccccc1	25	.	.	.	.
CCCCn1c(N)c(N(CCOC)C(=O)c2cc3c(s2)CCC3)c(=O)[nH]c1=O	.	.	.	.	.
C#CCOCCOCCOCCNc1nc(N2CCN(C(=O)CCCCCCCCCCNC(=O)[C@H](CCCCN)n3cc(CCO)nn3)CC2)nc(N2CCN(C(=O)CCCCCCCCCCNC(=O)[C@H](CCCCN)n3cc(CCCC(=O)O)nn3)CC2)n1	.	.	.	.	.
CCNC(=O)C1(C)CCN(Cc2ccccc2C#N)C1 (stereo unspecified)	/	/	.	/	.
Cc1nn(C)c(C)c1-c1c(C#N)c(N)nc2c1CCCCCC2	.	-6.1	.	.	.
O=C(COC(=O)CCC(=O)c1ccc(F)cc1)NC1CCCCC1	/	.	.	.	.
COc1ccc(NS(=O)(=O)c2ccc(NC(=S)NC(=O)C(C)C)cc2)cc1	25	.	.	.	.
COC(=O)c1c(NC(=O)c2ccccc2)sc2c1CC(C)(C)NC2(C)C	.	.	.	.	.
O=C(Nc1ccc(Nc2ccncc2)cc1)c1ccc([N+](=O)[O-])cc1	.	-6.1	.	.	.
CC1(C)CC(=O)C2=C(C1)OC(N)=C(C#N)C2c1ccccc1[N+](=O)[O-] (stereo unspecified)	.	-4.6	.	.	.
CCCOc1ccc(Br)cc1CSC(=N)N	25	.	.	.	.
CC1C(=O)Nc2ccccc2N1C(=O)c1cccc(C(F)(F)F)c1 (stereo unspecified)	.	.	.	.	.
Cc1ccc(-c2nnc(N3CCC(C)CC3)c3ccccc23)cc1C	100	.	.	.	.
CC(=O)c1cccc(S(=O)(=O)N2CCC(C(=O)OC3CCOC3=O)CC2)c1 (stereo unspecified)	/	.	.	.	.
CCc1ccc(CNc2ccc3c(c2)ncn3CC)cc1	.	-6.9	.	.	.
CSc1ncnc2c1ncn2CCCNCc1ccc2c(c1)OCO2	/	/	.	.	.
c1ccc(C2=NN(c3ccccc3)CC2)cc1	.	.	.	.	.
CC1CCCCN1C(=S)NC(=O)c1cc(Br)ccc1Cl (stereo unspecified)	/	.	.	.	.

Bioassay records (PubChem BioAssay)
